# According to ChEMBL document CHEMBL1157539, “Thousands of chemical starting points for antimalarial lead identification” (Nature, 2010):
# What was measured:
# Format in all cases: functional
# [1] = system: Plasmodium falciparum; assay: GSK_TCMDC: Inhibition of Plasmodium falciparum 3D7 in whole red blood cells, using parasite LDH activity as an index of growth. Test compounds present at 2uM
# [2] = system: Plasmodium falciparum; assay: GSK_TCMDC: Inhibition of Plasmodium falciparum Dd2 in whole red blood cells, using parasite LDH activity as an index of growth. Test compounds present at 2uM
# [3] = system: HepG2; assay: GSK_TCMDC: Percent inhibition of human HepG2 cell line. Test compounds present at 10uM.
SMILES,Inhibition [1],Inhibition [2],Inhibition [3]
Br.CCC(C)Oc1ccc(CCCON2C(N)=NC(N)=NC2(C)C)cc1 (stereo not drawn),92%,95%,65%
Cc1cc(-c2nc3ccc(C(=O)NCc4ccccc4)cc3n2C2CCN(C(=O)c3ccc(-c4ccccc4)cc3)CC2)ccn1,95%,97%,36%
Cc1cnc(N2CCN(CC3CCN(C)CC3)CC2)nc1Oc1ccc(-n2ccnc2)cc1.O=C(O)C(F)(F)F,99%,66%,9%
Cc1ccc(NCc2cccc(F)c2)cc1S(=O)(=O)N[C@@H]1CCN(C#N)C1,89%,83%,13%
N#Cc1ccc2[nH]cc(CN3CCC4(CC3)CN(CCNCc3ccccc3)C(=O)CO4)c2c1.O=C(O)C(F)(F)F,98%,0%,0%
COc1ccc2nc(C)cc(N/N=C/c3ccc([N+](=O)[O-])cc3)c2c1,100%,70%,0%
CCNc1cc(C(=O)N[C@@H](Cc2ccccc2)[C@H](O)CNC(C)(C)CCCC(C)C)cc(N2CCCC2=O)c1.O=CO,100%,81%,0%
Cc1ccc2[nH]c(C)cc(=NN=Cc3cccc(Cl)c3)c2c1,100%,98%,12%
Cc1noc(-c2cccs2)c1C(=O)NCCc1cccc(Cl)c1,97%,95%,0%
CC(C)(CNC(=O)C1CCN(CCOc2ccc(Cl)cc2)CC1)c1nc(-c2ccc(Cl)c(O)c2)c(-c2ccncc2)[nH]1.Cl,100%,5%,40%
Br.COc1ccc(OC)c2c1CCN(C)C2Cc1cccc2ccccc12 (stereo not drawn),91%,79%,13%
FC(F)(F)c1ccc2[nH]c(-c3ccc(-c4ccc(CN5CCN(c6ccncc6)CC5)cc4)cc3)nc2c1.O=C(O)C(F)(F)F,100%,99%,91%
C[C@H](Cc1ccc(OCCCCCCCOc2ccc(C[C@@H](C)NC[C@H](O)c3cccc(Cl)c3)cc2)cc1)NC[C@H](O)c1cccc(Cl)c1.Cl,99%,97%,99%
Nc1nc(N)c2cc(C#Cc3ccc(-c4ccccc4)cc3)ccc2n1,94%,3%,20%
Cc1cc(NCCCCCCNc2cc(C)nc3c(C)cccc23)c2cccc(C)c2n1.Cl,100%,9%,23%
Cc1ccc(O)c(CN2CCCC(COC(c3ccc(F)cc3)c3ccc(F)cc3)C2)c1 (stereo not drawn),98%,98%,19%
Cc1cccn2c(=O)c3cc(C(=O)NC(C)c4ccccc4)c(=N)n(CCN4CCOCC4)c3nc12 (stereo not drawn),100%,5%,6%
Br.N=C(N)Nc1nc(-c2cccc(NC(=O)C(F)(F)F)c2)cs1,94%,24%,0%
COCc1ccccc1C(=O)NCCOc1cc(C)cc(C)c1,96%,95%,26%
Cc1cc(C(=O)Nc2ccc(-c3ccccc3)cc2)no1,90%,94%,6%
Cc1nc(-c2cccc(Nc3ccnc4cc(-c5nccs5)ccc34)c2)no1.Cl,99%,90%,37%

SMILES,Inhibition [1],Inhibition [2],Inhibition [3]
Cc1cc(C)c(C(=O)Nc2n[nH]c3nnc(-c4cccc(F)c4F)cc23)c(C)c1,90%,0%,0%
O=C(O)C(F)(F)F.O=C1CCCN1CCCNCc1ccc(-c2ccc(-c3nc4cc(F)ccc4[nH]3)cc2)cc1,100%,99%,16%
CS(=O)(=O)O.FC(F)(F)COc1ccc2ccccc2c1CCNCCCCNCCc1c(OCC(F)(F)F)ccc2ccccc12,100%,53%,99%
O=C(/C=C/c1ccc(Cl)c(Cl)c1)NC1CCC(CN2CCC(c3nc4cccnc4[nH]3)CC2)CC1 (stereo not drawn),100%,2%,7%
CN(c1ccc2c(c1)nc(NC(=O)C1(c3cc(F)ccc3F)CC1)n2C)c1ccnc(Nc2cccc(CS(C)(=O)=O)c2)n1.O=C(O)C(F)(F)F,89%,46%,42%
COc1ccc(CNCc2ccccc2)cc1-c1ccc(OC)c(S(=O)(=O)NCCN2CCCC2)c1.O=C(O)C(F)(F)F,100%,55%,14%
CC(C)(C)c1cc(C(=O)Nc2ccc(C(=N)N)cc2)c(O)c(C(C)(C)C)c1.O=C(O)C(F)(F)F,100%,88%,4%
c1ccc2c3c(ccc2c1)Sc1c(ccc2ccccc12)N3,92%,31%,0%
O=C(/C=C/c1ccc(Cl)c(Cl)c1)NCCCCCN1CCC(NC(=S)Nc2ccc(Cl)c(Cl)c2)CC1,99%,65%,29%
CCOC(=O)/C(=N\OC(C(=O)OC(C)(C)C)c1ccccc1)c1csc(NC(c2ccccc2)(c2ccccc2)c2ccccc2)n1 (stereo not drawn),89%,68%,14%
CCOc1cc(/C=N/Nc2nc3ccccc3[nH]2)ccc1OCc1ccc([N+](=O)[O-])cc1,100%,1%,2%
CCC(C)Oc1ccc2nc(N)nc(N)c2c1Cl (stereo not drawn),96%,0%,57%
COc1ccc2nccc([C@@H](O)CN3CCC(NCc4cc5c(F)ccc(F)c5[nH]4)CC3)c2c1.O=C(O)C(=O)O,100%,67%,29%
N#Cc1cccc(C(O)CN(Cc2ccccc2)Cc2ccccc2)c1 (stereo not drawn),100%,100%,12%
CCCCCN1CCCC(NS(=O)(=O)c2cccc(C(=O)Nc3cccc(C(F)(F)F)c3)c2)C1.O=C(O)C(F)(F)F (stereo not drawn),86%,5%,22%
CNc1nc(N/N=C/c2cc([N+](=O)[O-])c(Cl)cc2Cl)nc(Nc2cccc(C(F)(F)F)c2)n1,100%,97%,13%
Nc1nccc2ccc(-c3ccncc3)cc12,96%,95%,19%
CC(=O)Nc1ccc(NC(=O)c2cc(-c3cc(Cl)ccc3O)n[nH]2)cc1,100%,100%,1%
N#CC(c1cccc(Cl)c1)c1ccc2c(C(F)(F)F)cc(C(F)(F)F)nc2n1 (stereo not drawn),96%,97%,52%
Cc1cc(C)c(NC(=O)NC2CCN(CCCCCNC(=O)/C=C/c3ccc(Cl)c(Cl)c3)C2)c(C)c1 (stereo not drawn),99%,48%,23%
CC1(C)NC(N)=NC(=N)N1OCc1cccc(Cl)c1Cl.Cl,92%,75%,68%

SMILES,Inhibition [1],Inhibition [2],Inhibition [3]
Br.CCN(CC)CCn1c(=N)n(CC(=O)c2ccc(-c3ccccc3)cc2)c2ccccc21,83%,38%,32%
Cc1nnc(-c2ccc3ccccc3c2)c2cn(-c3cccc([N+](=O)[O-])c3)nc12,91%,67%,29%
NC(=O)c1ccc(C(=O)Nc2cccc(-c3ccc(-c4nc5cc(C(F)(F)F)ccc5[nH]4)cc3)c2)cc1,100%,31%,35%
CN(C)CCOc1ccc2c(=O)cc(CCc3cccc(F)c3F)n(CC(=O)N(C)Cc3ccc(-c4ccc(C(F)(F)F)cc4)cc3)c2c1.O=C(O)C(O)C(O)C(=O)O,90%,60%,33%
CC(=O)c1ccc(NC(=O)Nc2ccc(N(C)c3ccnc(Nc4cccc(CS(C)(=O)=O)c4)n3)cc2)cc1,100%,98%,86%
CC1CC(C)CN(CCCNc2ccc(C(=O)Nc3ccc(C(F)(F)F)cc3)cc2[N+](=O)[O-])C1 (stereo not drawn),100%,99%,31%
O=C(Nc1ccc2ccccc2n1)c1ccccc1-c1ccccc1,90%,83%,14%
CCN(CC)CC(O)c1cc(-c2ccc(OC)cc2)nc2cc(Cl)ccc12.Cl (stereo not drawn),99%,98%,12%
Cc1cccc2c3c([nH]c12)C1(CCN(Cc2ccccc2)CC1)NC(C(=O)NCc1ccccc1)C3 (stereo not drawn),81%,8%,0%
O=C(Nc1cccc(-c2ccc(-c3nc4cc(C(F)(F)F)ccc4[nH]3)cc2)c1)c1ccoc1,98%,42%,76%
CCSc1nc2sc3c(c2c(=O)n1-c1ccccc1)CCN(C)C3,83%,71%,16%
CC(C)C(C)(C#N)NC(=O)CSc1nc2ccc([N+](=O)[O-])cc2s1 (stereo not drawn),95%,81%,0%
COc1cccc(-c2cc(-c3ccc(NC(=O)c4ccccc4)cc3)c3c(N)ncnc3n2)c1,99%,98%,0%
CC(C)CCNC(=O)C1Cc2c([nH]c3cc(Br)ccc23)C2(CCN(CCc3ccccc3)CC2)N1 (stereo not drawn),97%,48%,14%
O=C(O)C(F)(F)F.c1ccc(CNCc2ccc(-c3ccc(-c4nc5ccccc5[nH]4)cc3)cc2)cc1,100%,93%,32%
CCC(=O)N(c1ccccc1)C1CCN(CCCC(NC(=O)c2cc(C(F)(F)F)cc(C(F)(F)F)c2)c2ccc(Cl)c(Cl)c2)CC1 (stereo not drawn),96%,57%,24%
CCCCCC(C)c1cc(O)c2c(c1)OC(C)(C)C=C2C1=CCN(Cc2ccccc2)CC1 (stereo not drawn),96%,96%,13%
Br.CC1(C)NC(N)=NC(=N)N1OCCOc1ccc(Cc2ccccc2)cc1,94%,26%,62%
COc1ccccc1N1CCN(Cc2cc(C(C)C)c(C)cc2O)CC1,97%,98%,7%
